Screening data deposited in PubChem BioAssay by National Center for Advancing Translational Sciences (NCATS).
Rab9 promoter act – qHTS Assay for Rab9 Promoter Activators | 320,000 tested, 2.8% active | Potency, µM (highest dose often 9.22 µM), for inactives: at the highest dose activation, negative = inhibition, actives largely listed as activators | Huh7 Rab9 promoter-luciferase reporter, luminescence, 24 h; also: % of control where 0% means no effect; nearly all actives have a fitted effect of over 60% in size
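Promoter activation is measured as luciferase luminescence in Huh7 cells stably transfected with a Rab9 promoter–luciferase construct, following 24 h compound exposure at 37 °C and 10 min reagent incubation at ambient temperature.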
NPC1 prom act – qHTS Assay for NPC1 Promoter Activators | Huh7 NPC1 promoter luciferase reporter, 24 h | Potency, µM (top dose mostly 9.22 µM), for the others: top-dose activation, usual class: activators | 320,000 tested, 2.4% active | AID 485313, 2010; also: % of control where 0% means no effect; nearly all actives have a fitted effect of over 60% in size
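Quantitative HTS used a cell-based reporter: Huh7 cells stably bearing the NPC1 promoter upstream of luciferase were treated with compounds for 24 h, and promoter activation was read as luminescence.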
ELG1 genotoxic – qHTS screen for small molecules that induce genotoxicity in human embryonic kidney (HEK293T) cells expressing luciferase-tagged ELG1; HEK293T ELG1-luciferase reporter, luminescence, 16 h; Potency, µM (series often up to 46 µM), for the others: top-dose activity change, positive = activation, most hits filed as activators; 330,000 tested, 1.3% active; AID 504466, 2011; also: % of control where 0% means no effect; nearly all actives have a fitted effect of over 60% in size
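Step 1: seed 2,000 HEK293T ELG1-luciferase cells per well. Step 2: add compound or DMSO, incubate 16 hr at 37 °C. Step 3: ONE-Glo, 30 min at room temperature, read luminescence.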
FLuc counter – qHTS profiling assay for firefly luciferase inhibitor/activator using purifed enzyme and Km concentrations of substrates (counterscreen for miR-21 project). 360,000 tested, 6.9% active. purified FLuc, Km substrates, luminescence inhibition. Potency, µM (series often up to 57.5 µM), inactives show at the top dose activity change, negative = inhibition, hits mostly inhibitors. Luciferin 4-monooxygenase (Photinus pyralis), P08659;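 also: plate controls were vehicle for no effect and reference inhibitor for full effect; nearly all actives have a fitted effect of over 55% in size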
Target sequence (P08659 whole entry, looked up): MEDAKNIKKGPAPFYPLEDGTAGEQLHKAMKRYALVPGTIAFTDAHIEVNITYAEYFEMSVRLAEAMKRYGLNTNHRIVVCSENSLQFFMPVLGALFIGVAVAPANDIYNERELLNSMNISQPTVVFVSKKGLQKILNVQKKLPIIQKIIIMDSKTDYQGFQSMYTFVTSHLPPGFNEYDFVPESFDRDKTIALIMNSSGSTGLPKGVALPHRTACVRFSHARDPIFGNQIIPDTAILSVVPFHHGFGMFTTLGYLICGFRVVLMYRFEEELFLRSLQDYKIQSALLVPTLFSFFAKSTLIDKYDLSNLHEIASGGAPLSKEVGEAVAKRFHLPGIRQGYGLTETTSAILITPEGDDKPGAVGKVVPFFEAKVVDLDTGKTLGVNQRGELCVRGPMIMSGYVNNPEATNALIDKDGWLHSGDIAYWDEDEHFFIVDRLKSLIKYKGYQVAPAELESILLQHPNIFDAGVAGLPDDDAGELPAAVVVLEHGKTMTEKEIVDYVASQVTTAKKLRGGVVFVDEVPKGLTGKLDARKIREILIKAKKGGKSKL
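Purified P. pyralis luciferase (10nM final) with 10uM D-luciferin and 10uM ATP (Km levels) in 50mM Tris acetate pH 7.5, 10mM Mg acetate, 0.01% Tween-20, 0.05% BSA; qHTS 6-point titration, ~60 µM downward; luminescence read.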
ELG1 repair inh – qHTS screen for small molecules that inhibit ELG1-dependent DNA repair in human embryonic kidney (HEK293T) cells expressing luciferase-tagged ELG1. HEK293T ELG1-luciferase reporter, luminescence, 16 h; DNA damage induced by 5-fluorouridine. Potency, µM (highest dose often 46.1 µM), for inactives: top-dose activity change, negative = inhibition, actives largely listed as inhibitors. 330,000 tested, 2.3% active; also: % is scaled to controls: 0 for no effect and ±100 for the full control effect; nearly all actives have a fitted effect of over 55% in size
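Overnight (16 hr) co-exposure of 2,000 cells/well to 5-fluorouridine and compound at 37 °C preceded detection. Luciferase was quantified via ONE-Glo luminescence; loss of signal denotes inhibition.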
SMN2 splice enh – qHTS Assay for Enhancers of SMN2 Splice Variant Expression; HEK293 SMN2-luciferase splicing reporter, luminescence, 30-36 h; Potency, µM (titrated, usually from 46.1 µM), inactives show at the top dose activity change, positive = activation, usual class: activators; 210,000 tested, 2.8% active; also: % of control where 0% means no effect; nearly all actives have a fitted effect of over 55% in size
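HEK293 cells carry an SMN2 minigene-luciferase reporter in which exon 7 inclusion puts luciferase in frame. Cells were seeded at 2000 cells/well, attached for 10-12 hours, then exposed to compounds for 30-36 hours at 37C before ONE-Glo luminescence.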
Active calls of the source: *; ? = inconclusive; . = no result shown; [ ] = remark or other dose. In the library only some 9.2% were active in any assay of this set; here they are far more common. Calls follow the shape of the dose curve; as a rule, active = well fitted curve in the direction sought with a large enough effect; inconclusive = small, poorly fitted or top-dose-only effect, or another doubt; inactive = no such curve, though single readings can be large; an effect the other way counts as inactive or inconclusive. Potency is read from the fitted curve at half-maximal effect.

SMILES	Rab9 promoter act	NPC1 prom act	ELG1 genotoxic	FLuc counter	ELG1 repair inh	SMN2 splice enh
COc1cccc(NC(=O)CCC(=O)Nc2ccc3nc(N4CCOCC4)cc(C)c3c2)c1	2.51µM*	?	13.0%	6.01µM*	-23.7%	.
COc1cccc(C=O)c1OCCCOc1cccc2cccnc12	4.47µM*	?	18.3µM*	?	?	.
CCCN(CCC)CCNC(=O)CCC(=O)Nc1ccc2nc(N3CCOCC3)cc(C)c2c1	3.55µM*	?	?	-1.4%	?	.
O=C(O)c1ccccc1-c1ccccc1C(=O)c1ccccc1	.	.	.	.	.	-3.9%[9.22 µM]
CCCCOC(=O)c1cccc(NC(=O)CCC(=O)O)c1	11.0%	0.4%	3.6%	-4.1%	-11.2%	-11.1%
O=C(NC(=O)c1ccccc1F)OCc1ccc(Cl)cc1Cl	13.2%	7.9%	1.9%	12µM*	9.7%	.
COc1ccc(NC(=O)CSc2nc3ccccc3n2-c2ccccc2)c([N+](=O)[O-])c1	-8.0%	-4.0%	0.4%	-0.8%	?	-14.2%
CCN1CCN(C(=O)CN2C(=O)COc3ccc(S(=O)(=O)N4CCOCC4)cc32)CC1	-6.2%	-1.9%	1.7%	-2.8%	16.4%	.
O=C(NCCOc1ccccc1)c1ccccc1Cl	0.447µM*	0.631µM*	4.61µM*	8.49µM*	?	.
CCCCCn1c(Sc2nc3ccccc3s2)nc2c1c(=O)[nH]c(=O)n2C	-4.6%	3.4%	-13.5%	2.5%	20.6µM*	-47.6%
CC(C)[C@@H](CO)NC(=O)c1ccc2c3n(nc2c1)-c1ccc(Cl)cc1CO3	1.12µM*	1.41µM*	?	8.49µM*	?	.
COc1cccc(NC(=O)c2cc3ccccc3cc2OC)c1	12.7%	2.1%	?	9.53µM*	?	.
COc1ccc(NC(=O)COC(=O)c2c3c(nc4ccccc24)CCCC3)cc1Cl	-11.8%	0.8%	-15.6%	10.7µM*	18.4µM*	-15.1%
CC(C)n1cnnc1SCC(=O)NCC(=O)Nc1ccc(F)cc1	14.4%	5.1%	-0.6%	2.6%	5.5%	.
O=C(O)COc1ccccc1/C=N/NC(=O)c1cc2ccccc2cc1O	2.9%	-4.8%	-0.8%	7.57µM*	?	.
COc1ccc(NC(=O)Nc2ccccc2SC)cc1OC	?	22.0%	14.5%	19µM*	?	.
O=C(NCc1ccccc1)c1ccc(CSc2nc3cccnc3n2Cc2ccccc2F)cc1	.	.	.	-14.5%	.	.
Cc1cc(C)c(OCC(=O)OCC(=O)N2c3ccccc3CC2C)c(C)c1 (stereo not given)	0.8%	-2.7%	0.8%	0.4%	?	.
Cc1cc(C(=O)N/N=C2\CC(=O)c3ccccc32)c(C)n1-c1ccc(F)cc1	?	-24.0%	10.8%	8.49µM*	?	.
O=C(OCCOc1cccc(Cl)c1)c1cc(S(=O)(=O)N2CCCCC2)ccc1N1CCOCC1	-23.4%	-12.1%	?	4.4%	5.17µM*	.
COc1ccc(-c2nc(SCC(=O)Nc3ccc4c(c3)OCO4)c(-c3ccc(F)cc3)[nH]2)cc1OC	.	.	.	-11.7%	.	12.0%
CC(C)CN1C(=O)c2ccc(C(=O)Nc3ccccn3)cc2C1=O	?	?	?	2.69µM*	?	-5.1%
COCCNC(=O)C(c1ccccc1F)N(C(=O)C(=O)NC1CCCC1)C1CCCCC1 (stereo not given)	-0.2%	-1.0%	2.3%	-2.9%	?	.
Cc1cc(Cl)c(S(=O)(=O)NC2CCCC2)cc1OCC(N)=O	6.9%	0.2%	-1.4%	1.1%	-3.5%	.
Cc1ccccc1C(=O)N1CCN(c2ccc(NC(=S)NC(=O)c3cccs3)cc2)CC1	-21.8%	-8.1%	-17.7%	0.5%	20.6µM*	-68.4%
SMILES	Rab9 promoter act	NPC1 prom act	ELG1 genotoxic	FLuc counter	ELG1 repair inh	SMN2 splice enh
CC(C)OC(=O)c1cccc(C(=O)Nc2cccc(NC(=O)c3cccc(C(=O)OC(C)C)n3)n2)n1	-1.9%	-11.1%	-10.2%	-0.1%	8.2µM*	8.9%
CCOc1ccc(NC2=C(OC)C(=O)c3ccccc3C2=O)cc1	3.1%	15.1%	0.2%	16.9µM*	24.1%	-25.7%
O=C(Nc1ccc(-c2nnc3n2CCCCC3)cc1)c1cc2ccccc2o1	1.4%	1.9%	-3.7%	-4.5%	?	-2.1%
O=S(=O)(CCSc1ccccn1)c1nc2ccccc2s1	-4.4%	-1.2%	-10.0%	3.1%	5.3%	11.2µM*
COc1ccc(C(=O)NCCc2ccccn2)cc1S(=O)(=O)Nc1ccc(Br)cc1	1.3%	-1.4%	-0.4%	.	0.4%	.
Cc1cc(NC(=O)c2ccc3c(c2)OCCO3)ccc1NC(=O)c1ccco1	?	?	9.5%	0.757µM*	?	11.2µM*
Cc1cc(N)n(-c2nc3ccccc3s2)n1	-10.9%	-9.9%	-13.2%	-2.1%	4.1%	.
COc1cc(NC(=O)c2ccc(-n3cnc4cccnc43)cc2)cc(OC)c1	.	.	.	-1.4%	.	.
CC1CN(c2ccc(Cl)nn2)CC(C)O1 (stereo not given)	0.9%	-11.1%	5.2%	-7.4%	?	-20.7%
CCOC(=O)c1c(C)[nH]c(C)c1S(=O)(=O)N(C)CC(=O)NCc1ccc(C)cc1	-0.9%	-0.1%	-2.7%	2.3%	-1.3%	.
COc1ccc(CSc2nnnn2-c2ccccc2)cc1	-3.8%	-2.1%	1.7%	-0.6%	-4.2%	-4.4%
O=C(Nc1ccc(N2CCN(C(=O)c3ccc(Cl)cc3)CC2)cc1)c1cc2ccccc2o1	-13.0%	-4.4%	-3.8%	-0.4%	?	-22.2%
C[C@@H](CO)NC(=O)c1ccc2c3n(nc2c1)-c1ccc(Cl)cc1CO3	2.82µM*	1.41µM*	7.3µM*	3.01µM*	?	.
CN(C)c1ccc(C2(c3ccc(N(C)C)cc3)OC(=O)c3cc(N(C)C)ccc32)cc1	.	.	.	.	.	-2.4%
O=S(=O)(c1ccc(Br)cc1)c1nnn2c1nc(NCCc1ccccc1)c1sccc12	.	.	.	4.5%	.	.
CCc1nnc(NC(=O)c2csc3c2CCC(C)C3)s1 (stereo not given)	2µM*	?	?	-7.8%	?	?
O=[N+]([O-])c1c(NCCCO)cc(N2CCN(Cc3ccc4c(c3)OCO4)CC2)c2nonc12	-2.6%	-1.6%	-6.4%	-0.5%	23.1µM*	-75.2%
Cn1cccc1/C=N/NC(=O)c1cccc(OC(F)(F)C(F)F)c1	15.6%	17.4%	11.6%	21.3µM*	?	24.1%
COc1cccc(OC)c1C(=O)NC(=O)Nc1c(C)cccc1C	-12.4%	0.9%	-5.6%	-2.5%	-2.2%	.
COc1cccc(CNc2nccn(-c3cc(C)cc(C)c3)c2=O)c1	.	.	.	1.1%	.	.
